# Most compounds without a hit are left out; they make up all but 19% or so of the library.
# KB-3-1 tox: KB-3-1 parental cell cytotoxicity; KB-3-1 viability, CellTiter-Glo ATP luminescence, 72 h; Potency, µM (top dose mostly 46.1 µM), usual class: cytotoxic; actives 1.4% (n = 400,000); AID 1347075; also: nearly all actives have a fitted effect of over 60% in size
#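 KB-3-1 cells, DMEM (no phenol red) + 10% FBS; compound by pin transfer, 72 h, 37 °C. Readout: CellTiter-Glo luminescence after 10 min. Data normalized, curve-fitted.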
# HT1080 IDH1KD tx: kills HT-1080 cells with IDH1 knockdown; HT-1080 IDH1 knockdown viability, ATP luminescence, 48 h; Potency, µM (series often up to 46.1 µM), most hits filed as cytotoxic; actives 2% (n = 360,000); AID 686971
#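 Assay cells: HT-1080 with IDH1 knockdown, 750 per well, RPMI/5% FBS. Exposure: 48 h at 37 °C following 2 h pre-incubation. Read: CellTiter-Glo luminescence; fitted concentration-response, curve class assigned.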
# TDP1 cell noCPT: qHTS for Inhibitors of human tyrosyl-DNA phosphodiesterase 1 (TDP1): qHTS in cells in absence of CPT; Potency, µM (titrated, usually from 46.2 µM), usual class: inhibitors; actives 15% (n = 420,000); AID 686978, 2013; DT40 Tdp1-/- hTDP1 cells, no CPT, ATP luminescence, 48 h; also: nearly all actives have a fitted effect of over 55% in size
#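 Cells were dispensed at 400 per well, compounds added by pin tool, plates incubated ≥48 hr at 37 °C, then CellTiter-Glo added for 30 min at room temperature before luminescence reading. Line: DT40 Tdp1-/- complemented with hTDP1; camptothecin omitted.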
# DT40 TDP1 CPT: DT40-hTDP1 cell growth loss with CPT; chicken DT40 Tdp1-/-;hTDP1 cells + 20 nM CPT, ATP luminescence, 48 h; Potency, µM (doses to about 46.2 µM), most hits filed as inhibitors; actives 12% (n = 420,000); also: nearly all actives have a fitted effect of over 55% in size
#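 Chicken DT40 Tdp1-/- cells complemented with human TDP1, 400 cells/well, exposed to compounds plus 20 nM camptothecin for at least 48 h at 37 C; viability read as ATP content by CellTiter-Glo luminescence.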
# HT1080-NT tox: kills 2HG-producing HT-1080-NT fibrosarcoma cells; HT-1080-NT fibrosarcoma viability, CellTiter-Glo ATP luminescence, 48 h; Potency, µM (highest dose often 46.1 µM), hits mostly cytotoxic; actives 1.6% (n = 360,000); AID 686970;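 also: NT is the 2HG producing partner of a matched IDH1 knockdown line; nearly all actives have a fitted effect of over 55% in size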
#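 750 cells/well, RPMI + 5% FBS; 2 h settle, compound pin-transfer, 48 h at 37 degrees C. CellTiter-Glo 10 min RT, luminescence. Normalized to DMSO and media-only wells.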
# KB-V1 MDR tox: KB-V1 MDR subline cytotoxicity. KB-V1 MDR cells viability, CellTiter-Glo, 72 h. Potency, µM (titrated, usually from 46.1 µM), usual class: cytotoxic. actives 3.4% (n = 400,000). AID 1347076; also: nearly all actives have a fitted effect of over 60% in size
#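 Luminescent ATP read-out (CellTiter-Glo, 10 min) measures survival of drug-selected KB-V1 MDR cells after 72 h, 37 degrees C compound exposure. Medium: phenol-red-free DMEM, 10% FBS. Values from fitted concentration-response curves.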
# A number is an active result; 0 = inactive; ? = inconclusive; - = not tested or not shown; [ ] = remark or other dose. Calls follow the shape of the dose curve; as a rule, active = well fitted curve in the direction sought with a large enough effect; inconclusive = small, poorly fitted or top-dose-only effect, or another doubt; inactive = no such curve, though single readings can be large; an effect the other way counts as inactive or inconclusive.
SMILES,KB-3-1 tox,HT1080 IDH1KD tx,TDP1 cell noCPT,DT40 TDP1 CPT,HT1080-NT tox,KB-V1 MDR tox
O=C(O)C1CCN(C(=O)CSc2nc3ccccc3s2)CC1,0,0,?,?,0,0
CC(=O)c1ccc(N2CCN(C(=S)NCc3ccco3)CC2)cc1,0,0,?,?,0,0
Cc1cccc(C)c1-n1nnnc1C1(C)CCC(=O)N1CC(F)(F)F (configuration not stated),0,0,?,0,0,0
C(=C\c1ccnc2ccccc12)/c1ccc(N2CCOCC2)cc1,?,-,1.3µM,1.8µM,-,0
COc1ccc(/C(C)=N/NC(=O)CNC(=O)c2ccco2)cc1,0,0,0,0,0,0
CCOC(=O)c1ccc(N=c2sc(C(=O)OC)cc(=O)n2C2CC2)cc1,0,0,0,0,0,0
CCOc1ccc2oc(C(=O)OCC(=O)NC3CCCC3)c(C)c2c1,0,0,0,?,0,0
O=C1NC(=S)N/C1=C/c1cc2c(cc1[N+](=O)[O-])OCO2,0,0,0.58µM,4.1µM,0,0
CNC(=S)N(CCc1c(C)[nH]c2ccc(C)cc12)Cc1cccnc1,0,0,0,0,0,0
COc1ccccc1OCCn1nc2ccccc2c1OC,0,0,?,0,0,0
COc1ccc(CCNC(=O)c2cc(-c3ccccc3)c(N3CCOCC3)s2)cc1OC,0,0,16µM,21µM,0,?
O=C(c1cccs1)N1C[C@@H](n2cc(-c3ccc(F)cc3)nn2)[C@H](O)C[C@@H]1c1ccc(Cl)cc1,0,0,23.1µM,13µM,0,?
COc1ccc(NC(=O)/C(Cl)=C(/Cl)S(=O)Cc2ccccc2)cn1 (configuration not stated),5.8µM,1.5µM,0.018µM,0.021µM,5.8µM,8.2µM
O=C(Nc1nc(-c2ccc(Oc3ccccc3)cc2)cs1)C1=COCCO1,?,?,12µM,?,0,18µM
Cc1ccc2ncnc(NCCC(=O)O)c2c1,0,0,0,?,0,0
CCOc1ccccc1NC(=O)C(OC(=O)c1ccc(N(C)C)cc1)c1ccccc1 (configuration not stated),0,0,?,0.58µM,0,9.2µM
Nc1nc(CN2CCOCC2)cs1,0,0,29µM,?,0,0
CCCOc1ccc2oc(=O)c3c(c2c1)CCCN3C(=O)CN1CCc2ccccc2C1,?,0[9.24 µM],23µM,?,?,?
O=C(CCC(=O)N/N=C/c1ccc(Br)s1)NCc1ccccc1,0,0,?,?,0,0
COc1ccc(CCNC(=O)C2CCCN(c3nc4c(C)cc(C)cc4s3)C2)cc1OC (configuration not stated),0,-,13µM,21µM,-,0
COCCn1cc(C(=S)N2CCCCC2)c2ccccc21,0,0,?,0,0,0
Cc1cc(OCCCCCNCCO)ccc1Cl,?,?,16.4µM,14.6µM,0[9.24 µM],0
Cc1ccc(/C=N/NC(=O)CCCOc2ccc(Cl)cc2Cl)cc1,?,15µM,10µM,8.2µM,15µM,?
COc1cccc(C2C(C(=O)Nc3ccccc3)=C(C)Nc3nc(-c4ccccc4)nn32)c1OC (configuration not stated),0,-,?,16µM,-,?
CCOc1ccccc1O[C@H](c1ccccc1)[C@H]1CNCCO1,0,0,18.8µM,29.9µM,0,0
SMILES,KB-3-1 tox,HT1080 IDH1KD tx,TDP1 cell noCPT,DT40 TDP1 CPT,HT1080-NT tox,KB-V1 MDR tox
CCOC(=O)c1[nH]c2ccc(OC)cc2c1NC(=O)CN1CCc2ccccc2C1,?,?,16µM,26µM,?,?
CCOCCCN(CCC#N)S(=O)(=O)c1ccc(S(=O)(=O)N2CCCC2)cc1,0,0,?,0,0,25.9µM
Cc1ccc2c(c1)[C@H]1[C@H](CO2)[C@H](c2ccccc2)[C@]2(C)C(=O)Nc3cc(F)c(F)cc3C(=O)N12,?,?,?,?,?,0
Cc1ccc(Nc2cc(C)nc3c(C)cccc23)cc1,?,?,?,?,?,8.2µM
O=C(C[C@H]1C/C=C/CC[C@H](Cc2ccc(F)cc2)C(=O)O[C@H](c2ccccc2)CNC1=O)NCCO,0,0,?,?,0,0
O=C(C1CC1)N(CCN(Cc1ccccc1)C(=O)C1CC1)Cc1ccccc1,0,0,13µM,16.4µM,0,0
CS(=O)(=O)Nc1cccc(-c2nc(NCCN3CCOCC3)c3ccccc3n2)c1,-,-,?,0,-,-
CC1CCN(S(=O)(=O)c2cn(CC(=O)N3CCN(c4cccc(C(F)(F)F)c4)CC3)cn2)CC1,0,0,?,15µM,0,0
CCCN(C(=O)Cc1coc2cc(OC)ccc12)C1CCS(=O)(=O)C1 (configuration not stated),0,0,0,0,0,0
COc1cccc(NC(=O)c2c(C)oc3nc(C)nc(N4CCCC4)c23)c1,-,-,0,0,-,-
CCCCNS(=O)(=O)c1ccc2nc(SCC(N)=O)[nH]c2c1,0,0,?,0,0,0
Clc1ccc(OCc2nc3ccccc3[nH]2)cc1,0,0,?,0,0,0
Cc1cccc(NC(=O)CCc2nc3sc4c(c3c(=O)[nH]2)CCCC4)n1,0,0,18.4µM,?,0,0
Cc1cc(F)ccc1NC(=O)c1csc2c1CCC(C)C2 (configuration not stated),0,-,0,?,-,0
O=C(CCl)Nc1cc(S(=O)(=O)N2CCCCCC2)ccc1Cl,13µM,?,2.6µM,3.7µM,23µM,12µM
Cc1cc(C(=O)CN2C(=O)C(=O)N(Cc3ccco3)C2=O)c(C)n1CCc1ccccc1,?,?,18µM,23µM,?,16µM
OCC1(CCc2ccccc2)CCCN(C/C=C/c2ccccc2)C1 (configuration not stated),0,?,?,0,0,?
O=C(Nc1ccc(F)c(F)c1)c1cc(S(=O)(=O)NC2CCCC2)ccc1F,-,-,23µM,?,-,-
C/C(=C\C(=O)c1ccc(Br)cc1)NNC(=O)c1ccc(O)cc1,?,0,?,13µM,0,0
CCOC(=O)c1ccc(Nc2c(-c3cccc(O)c3)nc3nc[nH]n23)cc1,0,-,?,?,-,0
O=C(COc1ccc(Br)cc1)N(Cc1nnc(-c2ccccc2Cl)o1)C1CC1,0,0,23.1µM,23.1µM,0,?
COc1ccc(-c2cc(-c3cc(OC)ccc3O)[nH]n2)cc1,0,?,?,21µM,?,?
CC1=C(C(=O)OCC(C)C)C(c2ccccc2Cl)NC(=O)N1C (configuration not stated),0,0,13µM,8.2µM,0,0
COc1ccc([C@H]2/C=C\CN(C(=O)c3ccc(C)cc3)[C@@H](C)C(=O)N2Cc2ccc(F)cc2)cc1,?,?,21µM,?,?,?
Cc1cccc2c(N3CCCC3)nc(CNS(=O)(=O)c3ccccc3Cl)nc12,-,-,0,0[9.04 µM],-,-
COc1ccccc1CC1(C)C(=O)Nc2ccc(S(=O)(=O)NC3CCCCC3)cc21 (configuration not stated),0,0,?,21µM,0,0
